Compounds without any hit were thinned out: in the full panel of roughly 83,000, 20% have a hit.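 Plates (96-well) were seeded with cells, treated with compound at one concentration, and incubated for 48 hours before percent growth was determined.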 Unmarked numbers belong to inactive results. Active and inactive are the calls of the source. Rule for the calls: active = growth percent below 10; inactive = the rest.

These results are taken from PubChem BioAssay (NCI).

Common to all, as to test: NCI-60 one-dose screen, 48 h (100 = growth as untreated, 0 = no growth, -100 = all killed)
Settings in all cases: 10 µM unless noted

Test [1] has as its system SK-MEL-2 melanoma.
The subject of test [2] is EKVX NSCLC.
The test system of test [3] is SN12C renal.
Test [4] deals with UO-31 renal.
Test [5] has as its system TK-10 renal.
The subject of test [6] is ACHN renal.
The subject of test [7] is CAKI-1 renal.
Test [8] concerns A498 renal.
In test [9] the test system is CCRF-CEM leukemia.
Test [10] deals with MOLT-4 leukemia.
The test system of test [11] is SR leukemia.
In test [12] the test system is RPMI-8226 leukemia.
Test [13] concerns OVCAR-8 ovarian.
Test [14] concerns OVCAR-5 ovarian.
Test [15] concerns OVCAR-4 ovarian.
In test [16] the test system is SK-OV-3 ovarian.
The test system of test [17] is IGROV1 ovarian.
For test [18], the system named is OVCAR-3 ovarian.
The test system of test [19] is NCI/ADR-RES ovarian.
In test [20] the test system is HS 578T breast.

`Cc1nn(C)c2ncnc(Nc3ccccc3Br)c12`: the growth in test [1] is 100%; in test [2] it was 60.6%; in [3], 98.8%; in test [4], 96.8%; in [5], 97%; in test [6], 106%. Besides, the growth in [7] was 102%; in [8], 71.4%; in [9] it was 93.3%; in test [10], 95.9%; in [11], 84.8%; in test [12], 95.2%. The growth in test [13] was 106%; in [14], 99.6%; in test [15] it was 109%; in test [16] it was 99%; in test [17], 105%; in [18], 108%. The growth in [19] was 107%.

As for `Nc1nc(N)c2c(n1)NC(c1ccc3c(c1)OCO3)CC(c1cccc(Nc3ccncc3)c1)=N2` (stereo not drawn), the growth is 86% in test [1]; 89.1% in [2]; 94.6% in test [3]; 96.1% in test [4]; 99.6% in test [5]; 110% in [6]. The growth was 78.8% in test [7]; 93% in test [8]; 70% in test [9]; 71.2% in test [10]; 53.1% in test [11]; 80.5% in [12]. For the same compound, the growth in test [13] is 83.8%; in [14], 114%; in test [15], 98.7%; in [16], 90.9%; in [18], 90.9%; in test [20] it was 81.4%. Also, the growth in test [19] was 107%.

Turning to `Cn1ccnc1C(=O)/C=C/c1ccc(C(=O)Nc2c(F)c(F)c(F)c(F)c2F)cc1`, the growth was 96.2% in test [1]; 25% in test [2]; 6.49% (active) in test [3]; -81.7% (active) in [4]; 20.4% in [5]; -43% (active) in test [6]. The growth in test [7] was 8.22% (active); in test [8] it was 76.7%; in test [9], 2.63% (active); in test [10], 2.64% (active); in [11], -17.4% (active); in test [12], -9.03% (active). The growth in test [13] was 20.6%; in test [14], 13.1%; in test [15] it was 22.4%; in test [16], 62.1%; in test [17], 0.574% (active); in [18], -4% (active). For the same compound, in test [19], the growth was 7.31% (active).

On to `COc1cccc(-c2nn(-c3ccccc3)cc2-c2ccnc(-c3cccnc3)c2)c1`, for which the growth in test [1] was 87.4%; in test [2] it was 93.3%; in [3], 101%; in test [4] it was 62.1%; in [5] it was 104%; in [6], 92.6%. The growth was 102% in test [7]; 98.6% in [8]; 99% in test [9]; 88.1% in test [10]; 74.9% in test [11]; 67.7% in test [12]. The growth in test [13] is 105%; in [14], 95.9%; in test [15], 82.7%; in test [16] it was 104%; in test [17], 94.8%; in test [18], 96.8%. The growth in test [19] is 90.6%.

As to `O=C1N/C(=N/N=C(c2ccccc2)c2ccccc2)S/C1=C\c1ccc(Br)cc1`, the growth in test [1] is 96.7%; in test [2], 101%; in test [3] it was 98%; in test [4], 73.1%; in test [5] it was 107%; in test [6], 97.7%. Further, the growth is 77.2% in test [7]; 89.2% in [8]; 84.4% in [9]; 106% in test [10]; 83.3% in test [11]; 95.6% in [12]. Besides, the growth was 95.6% in test [13]; 102% in test [14]; 96.8% in test [15]; 97.2% in test [16]; 91.9% in [17]; 102% in test [18]. Besides, the growth in [19] is 103%.

With `OC1CSSC1Cn1cnc2c(Nc3ccc(F)c(Cl)c3)ncnc21` (stereo not drawn), the growth in test [1] was 93.3%; in test [2], 58.5%; in test [3], 98.9%; in test [4], 44%; in test [5], 96.1%; in test [6], 98.1%. The growth in test [7] was 105%; in [8], 103%; in [9] it was 29.6%; in test [10] it was -27.1% (active); in [11], 3.55% (active); in test [12], 55.7%. Further, the growth in [13] is 96.5%; in test [14], 115%; in test [15] it was 91.4%; in test [16], 107%; in [18] it was 68.5%; in test [20], 103%. Moreover, the growth in [19] was 93.3%.

In the case of `CCCCCCCC/C=C\CCCCCCCCOc1ccc(CC(=O)NCC[N+]2(C)CCCC2)cc1`, the growth in [1] is 103%; in test [2], 86.1%; in test [3] it was 42.5%; in test [4], 93.3%; in test [5] it was 38.5%; in [6], 84.1%. Moreover, the growth in [7] was 50.9%; in test [8], 86.4%; in [9] it was 29.5%; in [10] it was 68.4%; in test [11] it was 50.3%; in test [12] it was 58.2%. Also, the growth in [13] is 50.4%; in test [14], 25%; in test [15], 62.1%; in [16], 104%; in test [17], -11.8% (active); in test [18], 84.3%. In addition, the growth in test [19] was 111%.
